Compound activity: PubChem, National Center for Advancing Translational Sciences (NCATS)
The list is not random: actives were taken first. Their share in the collection is about 6%.
D3 antag: qHTS of D3 Dopamine Receptor Antagonist: qHTS; max response, negative = inhibition, %; D(3) dopamine receptor (Homo sapiens), P35462; D3R cells, DiscoveRx beta-arrestin luminescence, antagonist mode; stronger effect = lower value; 360,000 tested, 2.5% active; in the data active = max response below about -50%; inconclusive = no clear call, values can overlap the other calls
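Cells plated overnight at 1500 cells/well, then exposed to library compounds with dopamine controls for 90 minutes at 37 degrees C. DiscoveRx reagent added for 30–60 minutes at room temperature; luminescence read, quantitative HTS format.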
D1 antagonist: Antagonist of Human D 1 Dopamine Receptor: qHTS; D(1A) dopamine receptor (Homo sapiens), P21728; HEK293 TREx D1 cells, calcium flux, dopamine EC80; stronger effect = lower value; activity change, negative = inhibition, % at 10 µM; 360,000 tested, 3.2% active; AID 504652, 2011; in the data active = activity change below about -30%
Target sequence (P21728 whole entry, looked up): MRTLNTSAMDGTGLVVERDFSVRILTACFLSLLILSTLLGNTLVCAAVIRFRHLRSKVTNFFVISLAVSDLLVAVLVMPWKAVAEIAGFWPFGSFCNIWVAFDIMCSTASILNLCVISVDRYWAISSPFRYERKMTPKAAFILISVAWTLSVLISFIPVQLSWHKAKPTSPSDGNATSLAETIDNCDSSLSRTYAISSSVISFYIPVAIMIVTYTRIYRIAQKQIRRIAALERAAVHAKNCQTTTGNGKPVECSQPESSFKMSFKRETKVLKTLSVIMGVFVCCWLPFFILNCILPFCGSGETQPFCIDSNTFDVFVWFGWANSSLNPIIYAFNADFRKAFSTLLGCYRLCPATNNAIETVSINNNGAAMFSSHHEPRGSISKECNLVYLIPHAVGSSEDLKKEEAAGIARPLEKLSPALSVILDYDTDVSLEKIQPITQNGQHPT
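Tetracycline-induced HEK293 Trex D1 cells, force-coupled to calcium, dye-loaded; compounds added and read 180 s, then EC80 dopamine added and calcium flux tracked kinetically another 180 s.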
D1 agonist: Allosteric Agonists of the Human D1 Dopamine Receptor: qHTS. D(1A) dopamine receptor (Homo sapiens), P21728. HEK293 T-REx D1 cells, calcium flux, agonist mode. activation, % at 2 µM. 360,000 tested, 1% active; in the data active = activation above about 30%
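Inducible HEK293 T-REx D1 cells, force-coupled to calcium signalling, were plated at 4000 cells/well with tetracycline and held overnight at 30 C. After no-wash calcium dye loading, compound-evoked calcium rise over 180 s flagged agonists.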
DRD3 agonist: qHTS of D3 Dopamine Receptor Agonist: qHTS; D(3) dopamine receptor (Homo sapiens), P35462; D3R DiscoveRx beta-arrestin cells, luminescence, 90 min; max activation, %; 410,000 tested, 0.58% active; in the data active = max activation above about 30%
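Cells at 1500/well, incubated overnight, then treated with pinned compounds (dopamine as control) for 90 min at 37 degrees C. DiscoveRx reagent added for 30 - 60 minutes at room temperature; luminescence read.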
D1 PAM: Potentiators of Human D1 Dopamine Receptor: qHTS | D(1A) dopamine receptor (Homo sapiens), P21728 | HEK293 TREx D1 cells, calcium flux, dopamine EC20 potentiation | potentiation, % at 10 µM | 360,000 tested, 0.036% active; in the data active = potentiation above about 30%
Each line names hits and unclear results; the compound was inactive in the other large screens; ! = a repeat was not active.

COc1ccc(-c2cc(-c3ccc(C)cc3)nc3c2COc2ccccc2-3)cc1	none (no result: D3 antag)
CC(=O)c1ccc(N2CCN(C(=O)Nc3cn(CC(C)C)c(=O)c4ccccc34)CC2)cc1	none (no result: D3 antag)
CC1(CCc2ccc3c(c2)OCO3)NCCc2c1[nH]c1ccccc21 (centres undefined)	D1 antagonist -38, D1 agonist 128
COC(=O)c1cc(CN2CCN(c3ccccc3C)CC2)ccc1O	D3 antag -80
CCOC(=O)c1c(C)oc2c1c(C=NCCO)c(O)c1ccccc12	D1 antagonist -40.6
Cc1ccc2nc(-c3ccccc3)c(Cc3ccccc3C(F)(F)F)n2c1	D3 antag -54.2 (no result: D1 antagonist, D1 agonist, D1 PAM)
CCOc1ccc(CN2C(=O)c3ccccc3Sc3ccc(C(=O)NCCCN4CCOCC4)cc32)cc1	D1 agonist 30!
Brc1ccccc1OCCCCN1CCCCC1	D3 antag -97
CCOc1ccc(C2C(C(N)=O)=C(C)Nc3nc(SCc4ccccc4)nn32)cc1 (centres undefined)	none (no result: D3 antag)
CCN(CC)c1ccc(/C=C/C(=O)c2ccc(Br)cc2)cc1	D1 antagonist -67.4, D1 agonist 425.5
COc1ccc(S(=O)(=O)N2CCCCC2)cc1NC(=O)CCNC(=O)c1ccccc1Cl	D1 antagonist -70
CC(=O)N1CCc2cc(Br)cc(S(=O)(=O)CCC(=O)Nc3ccc(C)cc3Cl)c21	none (no result: D3 antag)
CCOc1ccc2ccccc2c1/C=N/n1cncn1	D1 antagonist -47.2
Cc1cccc(NC(=O)c2cccc(N3C(=O)C4CCC(C)CC4C3=O)c2)c1C (centres undefined)	D3 antag inconclusive, D1 antagonist -49.3
CCc1nc2c(OCc3ccc(C(F)(F)F)cc3)cccn2c1N(C)C(=O)c1ccc(C)cc1	D3 antag -65.8 (no result: D1 antagonist, D1 agonist, D1 PAM)
C/C(=N\Nc1nc2ccccc2s1)c1ccc(Br)s1	none
CC(=O)N1N=C(c2ccc(C)cc2)OC1c1ccc(Br)cc1 (centres undefined)	D1 antagonist -30
COc1ccc(-n2cnc3cc(NS(=O)(=O)c4ccc(C)cc4)ccc32)cc1	none (no result: D3 antag, DRD3 agonist)
S=C(Nc1cccc(Cl)c1)NC1CCCCC1	D1 antagonist -34
O=C(C[n+]1ccccc1)N/N=C/c1cc(Br)ccc1F	D3 antag inconclusive
CCN(CC)S(=O)(=O)c1ccc(C(=O)OCC(=O)NC2CCCC2)cc1	none
CC(C)NC(=O)Cn1ncn2c(cc3cc(F)ccc32)c1=O	none (no result: D3 antag)
CC(C)c1ccc(CNc2c([N+](=O)[O-])c(=O)oc3ccccc23)cc1	D1 antagonist -34
Cc1nn(Cc2ccccc2)c2sc(C(=O)N3CCN(Cc4ccc5c(c4)OCO5)CC3)cc12	D3 antag inconclusive, D1 antagonist -31.0
C[C@H](NC(=O)c1nc[nH]c1C(=O)N[C@@H](Cc1ccccc1)C(=O)OC(C)(C)C)c1ccccc1	D3 antag -58
O=C(CSc1nc2c([nH]c3ccccc32)c(=O)n1-c1ccccc1)NCc1ccc(F)cc1	none (no result: D3 antag)
CCn1c(=O)n(-c2ccc(F)cc2)c(=O)c2sc3ccccc3c21	none (no result: D3 antag)
CCNc1ccc(S(=O)(=O)C(F)(F)F)cc1NC(=O)C12CCC(CC1)C2	none
COc1ccccc1NC(=O)C1=C(C)Nc2nc(SC)nn2C1c1ccccc1Cl (centres undefined)	none (no result: D3 antag)
Fc1ccc2[nH]c3c(N4CCc5ccccc5C4)ncnc3c2c1	D1 antagonist -35.3
CC(C)(C)c1ccc(/C=C/C(=O)c2ccc(NC3=NCCCS3)cc2)cc1	none
CCc1ccc(OCC(O)CN2CCN(c3ccccn3)CC2)cc1 (centres undefined)	none
COC(=O)c1ccc(CSc2nnc(SCc3ccc(C(=O)OC)o3)s2)o1	none
O=C(Nc1cccc(Cl)c1)NC1CCN(C2CCCCC2)C1 (centres undefined)	D3 antag -103
COc1cccc(CN2CCN(C(c3ccccc3)c3ccccc3)CC2)c1O	none
CCOc1ccc(N2C(=O)/C(=C/c3ccccc3)N=C2SC)cc1	none
COc1ccc(NC(=O)CSc2nc(-c3cccs3)cc(C(F)(F)F)c2C#N)cc1	none (no result: D3 antag)
CC(Oc1ccc(C(C)(C)C)cc1)c1ccnc2nc(/N=C/N(C)C)nn12 (centres undefined)	D1 agonist 46
O=C(C1=C[C@@H](c2csc3ccccc23)C[C@@H](OCc2ccc(CO)cc2)O1)N1CCN(Cc2ccc3c(c2)OCO3)CC1	D3 antag inconclusive
CCCC(=O)NCC1(N(C)C)CCCCC1	none (no result: D3 antag)
CCCCn1c(NC(=O)c2ccccc2Cl)c(C#N)c2nc3ccccc3nc21	D3 antag inconclusive, D1 antagonist -39
COc1c(Cl)cc(Cl)cc1C(=O)Nc1cccc(-c2nc3ccccc3o2)c1C	none (no result: D3 antag)
